Source: PubChem BioAssay (The Scripps Research Institute Molecular Screening Center)
Hits are enriched below; roughly 3.1% of the tested compounds scored in any of these assays.
E coli Lon inh: inhibitors of E. coli Lon protease, primary screen, biochemical, fluorescence polarization; P0A9M0; purified E. coli Lon protease; inhibition, % at 7.94 µM; 0.42% of 360,000 active; in the data active = inhibition above about 13%, passing the limit was not always enough
PAFAH2 FP inh: PAFAH2 enzyme inhibitors, primary screen, biochemical, fluorescence polarization, human. 0.99% of 340,000 active. recombinant PAFAH2, FP-rhodamine activity probe. inhibition, % at 3.39 µM. Platelet-activating factor acetylhydrolase 2, cytoplasmic (Homo sapiens), Q99487;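 active = inhibition above the mean over all tested compounds plus 3 SD, cut at about 30% in these data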;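 note: inhibitors block probe labeling of enzyme so polarization drops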
pPAFAH FP inh: pPAFAH enzyme inhibitors, primary screen, biochemical, fluorescence polarization, human. 1.5% of 330,000 active. inhibition, % at 3.39 µM. recombinant pPAFAH, FP-rhodamine probe fluorescence polarization. AID 463082, 2010. Platelet-activating factor acetylhydrolase (Homo sapiens), Q13093;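 active = inhibition above the mean inhibition across the screen plus 3 SD, cut at about 25% in these data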;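 note: inhibitors block binding of the rhodamine activity-based probe so polarization drops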
Target sequence (Q13093 whole entry, looked up): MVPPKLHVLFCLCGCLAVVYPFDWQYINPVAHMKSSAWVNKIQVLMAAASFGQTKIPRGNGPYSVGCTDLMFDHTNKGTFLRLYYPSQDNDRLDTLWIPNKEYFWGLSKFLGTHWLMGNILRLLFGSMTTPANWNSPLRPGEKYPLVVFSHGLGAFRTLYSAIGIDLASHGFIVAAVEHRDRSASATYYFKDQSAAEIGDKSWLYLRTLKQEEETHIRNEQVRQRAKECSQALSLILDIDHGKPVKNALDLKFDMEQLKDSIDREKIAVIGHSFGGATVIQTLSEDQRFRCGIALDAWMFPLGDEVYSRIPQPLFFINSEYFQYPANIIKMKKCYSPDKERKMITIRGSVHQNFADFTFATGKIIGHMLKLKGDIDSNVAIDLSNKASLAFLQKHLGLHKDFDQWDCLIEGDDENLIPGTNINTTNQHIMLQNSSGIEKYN
PAFAH1B3 inh: PAFAH1B3 enzyme inhibitors, primary screen, biochemical, fluorescence polarization, human | Platelet-activating factor acetylhydrolase IB subunit alpha1 (Homo sapiens), Q15102 | recombinant PAFAH1B3, FP-rhodamine probe | inhibition, % at 3.39 µM | 0.28% of 340,000 active;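 active = inhibition above the screen-wide average of all tested compounds plus 3 SD, cut at about 25% in these data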
PAFAH1B2 FP inh: PAFAH1B2 enzyme inhibitors, primary screen, biochemical, fluorescence polarization, human. Platelet-activating factor acetylhydrolase IB subunit alpha2 (Homo sapiens), P68402. recombinant PAFAH1B2, FP-rhodamine activity probe. inhibition, % at 3.39 µM. 1.2% of 340,000 active. AID 492953, 2010;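 active = inhibition above the mean of all tested compounds plus 3 SD, cut at about 24% in these data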
Rin1 Abl inh: inhibitors of Rin1-Abl protein binding, primary screen, biochemical, TR-FRET; inhibition, % at 7.35 µM; Tyrosine-protein kinase ABL1 (Homo sapiens) + Ras and Rab interactor 1 (Homo sapiens), …; 0.4% of 360,000 active; in the data active = inhibition above about 5%, passing the limit was not always enough
eLon confirm: E. coli Lon protease inhibitor retest, confirmation, biochemical, fluorescence polarization; AID 602230, 2012; purified E. coli Lon; shares compounds with E coli Lon inh; 31% of 1,400 active; inhibition, % at 7.94 µM; in the data active = inhibition above about 16%
A number is an active result; – = inactive; · = no result shown; + = active, no number.

SMILES	E coli Lon inh	PAFAH2 FP inh	pPAFAH FP inh	PAFAH1B3 inh	PAFAH1B2 FP inh	Rin1 Abl inh	eLon confirm
COc1cc(/C=C2\S/C(=N/S(=O)(=O)c3ccc(C)cc3)NC2=O)c([N+](=O)[O-])cc1OC	–	–	–	–	–	–	·
O=C(NCC1CCCO1)c1ccc(NC(=O)c2ccc([N+](=O)[O-])cc2)cc1 (configuration not stated)	–	–	–	–	–	–	·
CCOc1ccc(CN(C)C(=O)c2ccc(S(=O)(=O)N(C)c3ccccc3OC)cc2)cc1	–	–	–	–	–	–	·
CCC(=O)Nc1ccc(N2CCN(C(=O)c3ccccc3C)CC2)cc1	–	–	–	–	–	–	·
O=C(COC(=O)c1ccc(Br)o1)NCc1cccs1	–	–	–	–	–	–	·
CC(NC(=O)NC(=O)c1ccc(F)cc1)C1CC1 (configuration not stated)	26.5	–	–	–	–	–	–
O=C(C1CCC(CNS(=O)(=O)c2ccccc2)CC1)N1CCCCC1 (configuration not stated)	–	–	–	–	–	–	·
O=C(Cc1ccon1)c1ccc(O)cc1O	–	–	·	–	–	–	·
Nc1c(Cl)cc(-c2[nH]c3cc(C(=O)NCCO)ccc3c(=O)c2O)cc1Cl	+	–	–	36.3	26.0	–	193.1
CCCNC(=O)c1ccc2c(=O)c(O)c(-c3ccc(F)cc3)[nH]c2c1	163.0	–	–	–	–	–	99.7
COc1cc(C(=O)OCC(=O)Nc2ccccc2C(=O)NC2CC2)c([N+](=O)[O-])cc1OC	34.7	–	–	–	–	–	–
CC(C)CCn1nnnc1CN1CCN(c2ccccc2)CC1	16.6	–	–	–	–	–	–
O=c1c2ccccc2[nH]c2ccc(O)cc12	84.0	–	28.7	–	–	–	71.2
O=c1[nH]cnc2sc3c(c12)CCN(Cc1ccccc1)C3	25.0	–	–	–	–	–	–
O=C(Nc1ccccc1N1CCCC1)C1CCCO1 (configuration not stated)	–	–	·	–	–	–	·
Cn1c(N)c(C(=O)CSc2nnc(C3CC3)n2-c2ccccc2)c(=O)[nH]c1=O	–	–	–	–	–	–	·
C(=Cc1cnc2ccccc2n1)c1ccc2c(c1)OCO2	96.0	·	·	·	·	–	–
CN(CC1CCCO1)S(=O)(=O)c1ccc(C(=O)Nc2ccc(S(N)(=O)=O)cc2)cc1 (configuration not stated)	–	–	–	–	–	–	·
COc1ccc(NC(=O)C2CCCN2S(=O)(=O)c2cccs2)c([N+](=O)[O-])c1 (configuration not stated)	–	–	–	–	–	–	·
O=C(COC(=O)c1ccc(OC(F)F)cc1)NCCNC(=O)COC(=O)c1ccc(OC(F)F)cc1	–	–	–	–	–	–	·
COc1cccc(O)c1CN1CCC(C(=O)Nc2ccc(Oc3cccnc3)cc2)CC1	–	–	–	–	–	–	·
O=C1NCCOC(=O)[C@H](Cc2ccc(F)cc2)C/C=C\C[C@@H]1CC(=O)N(CCO)Cc1ccccc1	–	–	–	–	–	–	·
O=C(N/N=C/c1cc(Br)c(Br)o1)c1cccnc1	26.6	–	–	–	–	–	–
CC(=O)c1cc(-c2ccccc2)[nH]c1N1CCOCC1	63.5	–	–	–	–	–	–
O=C(NNC(=O)c1cc(S(=O)(=O)N2CCOCC2)c(Cl)cc1Cl)c1ccccc1F	–	–	–	–	–	–	·
SMILES	E coli Lon inh	PAFAH2 FP inh	pPAFAH FP inh	PAFAH1B3 inh	PAFAH1B2 FP inh	Rin1 Abl inh	eLon confirm
Oc1ccc(N2Cc3ccccc3C2)cc1	37.3	–	–	–	–	–	–
NC(=O)c1ccc(NC(=O)Cc2csc(-c3ccccc3)n2)cc1	–	–	–	–	–	–	·
CC(=O)C1=C(O)C(=O)N(c2ccc(Br)cc2)C1c1ccc(Br)cc1 (configuration not stated)	30.2	–	–	–	–	–	–
Cc1ccc2c(c1)c1c(n2CC(O)CNC(C)(C)C)CCCC1 (configuration not stated)	15.9	–	·	–	–	–	–
CC(=O)Nc1ccc(C(=O)CS(=O)(=O)c2ccc(C)cc2)cc1	–	–	–	–	–	–	·
O=C(O)c1cccc(-n2cccc2/C=C\[N+](=O)[O-])c1	–	–	–	–	–	–	·
CCc1nc(C)cn1S(=O)(=O)c1ccc2c(c1)OCCO2	–	–	·	–	–	–	·
O=C(CNC(=O)c1cccc(F)c1)N/N=C/C=C/c1ccccc1	16.9	–	–	–	–	–	–
O=C(NCCN1CCC(n2c(=O)[nH]c3ccccc32)CC1)c1ccc(C(F)(F)F)cc1C(F)(F)F	–	·	·	·	·	·	·
COc1ccc(CNC(NC(=O)c2ccccc2)(C(F)(F)F)C(F)(F)F)cc1	29.6	–	–	–	–	–	–
CCCNC(=O)c1ccc2c(=O)c(O)c(-c3cccc(Br)c3)[nH]c2c1	143.5	–	28.3	–	–	–	135.0
O=C(O)c1csc(-c2ccc(Cl)cc2)n1	16.4	–	–	–	–	–	–
Cc1cccc2sc(N(CCN(C)C)C(=O)C3CCN(S(=O)(=O)c4cccs4)CC3)nc12	–	–	–	–	–	–	·
c1ccc2c(c1)CCCN2Cc1nnnn1CC1CCCO1 (configuration not stated)	73.5	–	–	–	–	–	34.9
O=c1c2c([nH]c3ccc(Br)cc13)CCCC2	–	–	–	–	–	–	·
COc1ccc2c(c1)c1nc3ccccc3nc1n2Cc1ccc(OC)c(OC)c1	96.7	–	–	–	–	–	–
CC1(C)c2ccccc2N2CC(=O)N(CC(N)=O)C21C (configuration not stated)	125.3	–	–	–	–	–	89.5
Cc1ccc(C(=O)Nc2ccc3cn[nH]c3c2)cc1S(=O)(=O)N1CCOCC1	–	–	–	–	–	–	·
Cc1cccc(NC(=O)c2cccc(S(=O)(=O)NCc3ccccc3)c2)n1	–	–	–	–	–	–	·
CC(C)CCN1CCC(CN2C(=O)C(=O)NC[C@@H]2CC(C)C)CC1	–	·	·	·	·	–	·
COc1ccncc1-c1ccc(C2=CC(=O)CC(C)(C)C2=O)cc1	–	·	·	·	·	–	·
CC(C(=O)O)N1C(=O)C2C3c4ccccc4C(c4ccccc43)[C@@H]2C1=O (some centres not stated)	–	–	–	–	–	–	·
Cc1ccc(NC(=O)CS(=O)CC(=O)Nc2ccccc2-c2ccc(C)o2)cc1 (configuration not stated)	114.2	–	–	–	–	–	–
COc1ccc(CN2CCN(C(=O)C3CCC(CNS(=O)(=O)c4ccccc4)CC3)CC2)c(OC)c1OC (configuration not stated)	142.6	–	–	–	–	–	–
COc1ccc(NC(=O)CCC(=O)NCc2ccco2)c([N+](=O)[O-])c1	–	–	·	–	–	–	·
